Assay outcomes (PubChem BioAssay)
SW480 rereplic: A quantitative high throughput screen for small molecules that induce DNA re-replication in SW480 colon adenocarcinoma cells | Potency, µM (series often up to 46.1 µM), without a hit: at the highest dose re-replication activation, hits mostly activators | SW480 DNA re-replication, Hoechst DNA content imaging, 48 h | 1.8% of 340,000 active; further: % of control where 0% means no effect; nearly all actives have a fitted effect of over 55% in size
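Hoechst fluorescence of nuclei (405 nm excitation, 500-530 nm emission) measured by plate-scanning imager after 48 hr compound exposure at 37 C; re-replication scored as increased number of nuclei with elevated intensity.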
KB-V1 cytotox: qHTS assay for MDR1-selective chemotherapeutics: Primary screen using the drug-selected MDR subline cells KB-V1; 3.4% of 400,000 active; KB-V1 MDR cells viability, CellTiter-Glo, 72 h; Potency, µM (top dose mostly 46.1 µM), actives largely listed as cytotoxic; further: on the % scale 0 is the no-effect control and ±100 the full control effect; nearly all actives have a fitted effect of over 60% in size
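Drug-selected KB-V1 cells, grown in DMEM lacking phenol red with 10% FBS, receive compound titrations; after three days at 37 degrees C, surviving cell ATP is quantified by CellTiter-Glo luminescence and responses normalized and curve-fitted.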
HT1080 IDH1KD tx: qHTS for induction of synthetic lethality in tumor cells producing 2HG: qHTS for the HT-1080-IDH1KD cell line; 2% of 360,000 active; Potency, µM (titrated, usually from 46.1 µM), for the others: top-dose activity, negative = toxicity, usual class: cytotoxic; HT-1080 IDH1 knockdown viability, ATP luminescence, 48 h;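 further: 0% = DMSO wells and -100% = cell-free medium wells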
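Cytotoxicity counter-line: IDH1KD HT-1080, 48 h, CellTiter-Glo. Curves classed by r2, magnitude and activity.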
KB-3-1 tox: qHTS assay for MDR1-selective chemotherapeutics: Primary screen using the parental adenocarcinoma cell KB-3-1. Potency, µM (highest dose often 46.1 µM), most hits filed as cytotoxic. KB-3-1 viability, CellTiter-Glo ATP luminescence, 72 h. 1.4% of 400,000 active. AID 1347075, 2019; further: on the % scale 0 is the no-effect control and ±100 the full control effect; nearly all actives have a fitted effect of over 60% in size
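Multi-concentration cytotoxicity screen in KB-3-1 cells grown in DMEM lacking phenol red with 10% FBS. After 72 h at 37 °C with compound, ATP-dependent luminescence was recorded.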
MCF10A rerep: A quantitative high throughput screen for small molecules that induce DNA re-replication in MCF 10a normal breast cells | MCF 10A DNA re-replication, Hoechst nuclear intensity, 48 h | Potency, µM (highest dose often 46.1 µM), inactives show top-dose activity, positive = re-replication, most hits filed as activators | 2.9% of 350,000 active | AID 624296, 2012; further: % of control where 0% means no effect; nearly all actives have a fitted effect of over 50% in size
HT1080NT lethal: qHTS for induction of synthetic lethality in tumor cells producing 2HG: qHTS for the HT-1080-NT fibrosarcoma cell line | AID 686970, 2013 | 1.6% of 360,000 active | HT-1080-NT fibrosarcoma viability, CellTiter-Glo ATP luminescence, 48 h | Potency, µM (titrated, usually from 46.1 µM), without a hit: at the highest dose activity, negative = less viability, actives largely listed as cytotoxic;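 further: NT is the 2HG producing partner of a matched IDH1 knockdown line; 0% = DMSO-treated cells and -100% = media-only wells without cells; nearly all actives have a fitted effect of over 55% in size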
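750 cells/well, RPMI + 5% FBS; 2 h settle, compound pin-transfer, 48 h at 37 degrees C. CellTiter-Glo 10 min RT, luminescence. Normalized to DMSO and media-only wells.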
The depositor's hits bear a star; i = inactive; ? = inconclusive; nt = no result shown; [ ] = remark or other dose. The list is not random: actives were taken first. Their share in the collection is about 8%. The call rests on the fitted dose curve; in most records, active means well fitted curve in the direction sought with a large enough effect; inconclusive means small, poorly fitted or top-dose-only effect, or another doubt; inactive means no such curve, though single readings can be large; an effect the other way counts as inactive or inconclusive. Potency means the concentration at half of the fitted maximal effect.

SMILES	SW480 rereplic	KB-V1 cytotox	HT1080 IDH1KD tx	KB-3-1 tox	MCF10A rerep	HT1080NT lethal
CC(C)C(c1nnnn1C1CCCCC1)N1CCc2ccccc21 (stereo not given)	?	i	-21%	i	?	-6%
CCN(C(=O)Cn1nc(Cc2ccncc2)c2ccccc2c1=O)c1cccc(Cl)c1	nt	i	nt	i	nt	nt
CCOc1ccc(N2CC(C(=O)Nc3ccc4c(c3)OCO4)CC2=O)cc1 (stereo not given)	-1%	i	-6%	i	11%	-19%
Cc1cc(/C=C(\C#N)C(=O)N2CCCCC2)cc(C)c1O	?	?	18µM*	16µM*	?	16µM*
CC(=O)Nc1ccc(NC(=O)c2oc3ccc4c(c3c2C)C(=O)CC(C)(C)O4)cc1	nt	i	nt	i	nt	nt
COc1cc(C(=O)Nc2ccc(C)cn2)c([N+](=O)[O-])cc1OC	-9%	i	8%	i	1%	0%
OCC1CCCCN1C(=S)Nc1ccc(Cl)cc1Cl (stereo not given)	?	i	-1%	i	0.82µM*	2%
O=C(O)c1ccc(CN2C(=O)CSC2=S)cc1	14%	i	3%	?	5.2µM*	-1%
COc1ccc(/C=C/C(=O)N2CCNC(=O)C2)c(OC)c1	8%	i	4%	i	1µM*	1%
CCc1noc(C)c1C(=O)OCC(=O)Nc1nc(-c2ccc(F)c(F)c2)cs1	4%	2.9µM*	2%	i	5%	-13%
CSc1cccc(NC(=O)NCc2cccc(CNC(=O)Nc3cccc(SC)c3)c2)c1	11%	i	?	?	7.3µM*	23µM*
CCOc1cc(S(=O)(=O)N2CCCC2)ccc1Cl	0.73µM*	i	-2%	i	1µM*	2%
Cc1ccccc1OC(=O)CSc1nnc(-c2ccc3c(c2)OCO3)o1	nt	i	nt	i	nt	nt
COc1cc(-c2ccc3oc(-c4ccsc4)c(C#CC4(O)CCCCC4)c3c2)cc(OC)c1OC	?	i	-16%	i	18µM*	-1%
COc1ccc(NC(=O)CCn2cnc3onc(-c4ccc(F)cc4)c3c2=O)cc1OC	nt	i	nt	i	nt	nt
COc1ccc(C(=O)c2nccc3cc(OC)c(OC)cc23)cc1OC	0%	16µM*	2%	i	4%	-1%
COc1ccc(/C=N/Nc2cc(N3CCCC3)nc(N3CCCC3)n2)cc1	9.2µM*	?	16µM*	?	18µM*	13µM*
O=C(NC1CCCCC1)N1CCN(CCc2ccccc2)CC1	0%	18µM*	4%	i	?	5%
CCc1ccccc1NC(=O)Nc1nnc(N(CC)c2ccccc2)s1	nt	i	nt	i	nt	nt
CCSc1nnc2c(n1)OC(CC)N(C(C)=O)c1ccccc1-2 (stereo not given)	nt	i	nt	i	nt	nt
COc1ccc(OC)c(N=c2oc3cc(O)ccc3cc2C(N)=O)c1	18µM*	?	-10%	?	16µM*	-13%
Cc1ccc(S(=O)(=O)Oc2ccc(/C=C(/NC(=O)c3ccccc3)C(=O)O)cc2)cc1	4%	i	-1%	i	-6%	-1%
CCOC(=O)c1cc(OC(=O)c2ccccc2F)n(-c2ccccc2)n1	nt	i	nt	i	nt	nt
Cc1cc(N2CCN(C(=O)c3ccco3)CC2)n2nc(C)c(-c3ccccc3)c2n1	8%	3.7µM*	1%	?	3%	-7%
CC(Sc1ncnc2sccc12)C(=O)Nc1ccc(S(=O)(=O)N2CCOCC2)cc1 (stereo not given)	-5%	23µM*	-2%	i	-7%	-5%
SMILES	SW480 rereplic	KB-V1 cytotox	HT1080 IDH1KD tx	KB-3-1 tox	MCF10A rerep	HT1080NT lethal
COc1ccc2nc(SCC(=O)N3CCCCC3)c(C#N)cc2c1	-41%	i	-1%	i	3%	-2%
COc1cc(-c2ccc3c(=O)c4ccccc4n(C)c3c2)cc(OC)c1OC	13µM*	?	?	?	?	?
CCc1c(C)sc2c1CCN(C(=O)Nc1cc(C)ccc1C)C2c1ccc(OC)cc1 (stereo not given)	nt	i	nt	i	nt	nt
CCOC(=O)c1cc2c(=O)n3ccccc3nc2n(CC2CCCO2)c1=NC(C)=O (stereo not given)	?	?	-4%	i	?	-7%
Cc1cc(C)cc(C(=O)NC(=S)Nc2ccc3c(c2)OCCO3)c1	-5%	4.6µM*	10%	i	5%	-3%
CCNC(=O)c1ccc(CSc2nc3ccccc3s2)cc1	-1%	i	-27%	i	10%	-9%
Cc1cc2nc(/C=C/c3cccnc3)[nH]c2cc1C	?	0.26µM*	0.58µM*	1.2µM*	?	0.52µM*
CCC1=NN(C(=O)COc2ccccc2)C(O)(c2ccncc2)C1 (stereo not given)	6.5µM*	i	17%	i	2%	15%
COc1ccc(NC(=O)N2CCc3c(sc4c3CCCC4)C2c2ccc(F)cc2)cc1 (stereo not given)	nt	i	nt	i	nt	nt
COCCN(C(=O)c1ccco1)c1nc(-c2ccc(OC)cc2)cs1	nt	?	1%	i	nt	-2%
Clc1nc(NCc2ccco2)nc(N2CCCCC2)n1	4.6µM*	i	8%	i	?	11%
CC(=O)Nc1ccccc1-c1nc2ccccc2n(CC(=O)c2ccc(Br)cc2)c1=O	nt	i	nt	i	nt	nt
Cn1c(/C=C/c2ccc(Cl)cc2Cl)c([N+](=O)[O-])c(=O)n(C)c1=O	9.2µM*	?	-18%	7.3µM*	2.9µM*	-19%
Cc1nn(CCCC(=O)Nc2cccc(F)c2)c(=O)c2c1sc1ccccc12	nt	i	nt	i	nt	nt
Cc1ccc(-c2cc(C(=O)Nc3nccs3)c3ccccc3n2)c(C)c1	5%	13µM*	4%	i	?	-3%
